# Data: PubChem BioAssay (Tox21)
# Where “and” joins values, the source holds several entries; their conditions need not be identical. Equal values may be shown once. Records with an inconclusive call do not appear. Some structures have more than one record in an assay (separate samples or runs), and their calls can disagree. Calls of active or inactive are those of the source. Calls come from the whole dose curve.
# Experiment: qHTS assay for small molecule agonists of the p53 signaling pathway - cell viability (AID 651633); note: nearly all actives have a fitted effect of over 30% in size;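 for activity change, negative = cytotoxicity: p53RE-bla HCT reporter cells with a stable beta-lactamase p53 reporter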
# Conditions: p53RE-bla HCT-116 viability, ATP luminescence, 16 h; series mostly up to 83.3 µM; activity change, negative = cytotoxicity: at the top concentration
# Text: National Center for Advancing Translational Sciences [NCATS]
# NIH Chemical Genomics Center [NCGC]
# U.S. Environmental Protection Agency [EPA]
# National Institutes of Environmental Health Sciences [NIEHS]
# National Toxicology Program [NTP]
# U.S. Food and Drug Administration [FDA]
# p53, a tumor suppressor protein, is activated following cellular insult, including DNA damage and other cellular stresses. The activation of p53 regulates cell fate by inducing DNA repair, cell cycle arrest, apoptosis, or cellular senescence. The activation of p53, therefore, is a good indicator of DNA damage and other cellular stresses. […] The activation of the reporter gene under culture conditions can be detected by fluorescence intensity. This cell line was used to screen the Tox21 compound library in a 1536-well plate format and to identify agonists that activate the p53 signaling pathway.
# Tox21 Assay Protocol Summary:
# The p53RE-bla cells were dispensed at 4,000 cells/5 ul/well in 1536-well black wall/clear bottom plates using a Multidrop dispenser. After the assay plates were incubated at a 37 C/5% CO2 incubator for 5 hours, 23 nL of compounds dissolved in DMSO, positive controls or DMSO only was transferred to the assay plate by a pin tool. The plates were incubated at 37 C for 16 hours. After 1 uL of LiveBLAzerTM B/G FRET substrate was added using a Flying Reagent Dispenser, the plates were incubated at room temperature for 2 hours, and fluorescence intensity was measured by an Envision plate reader.
# For cell viability readout that measures cytotoxicity, 4 ul/well of CellTiter-Glo reagent was added into the assay plates using a Flying Reagent Dispenser. After 30 min incubation at room temperature, the luminescence intensity in the plates was measured using a ViewLux plate reader.
# % is set by controls: 0 for no effect and ±100 for the full control effect; potency is the fitted concentration of half-maximal effect.
SMILES,"activity change, negative = cytotoxicity",Potency
Nc1nc(-c2ccccc2)cs1,11.8% (inactive),–
CCC(COC(=O)CCS)(COC(=O)CCS)COC(=O)CCS,10.8% (inactive),–
CCCCCc1ccc(Cl)cc1,-10.4% (inactive),–
CCC(=O)OC(=O)CC,4.14% (inactive),–
CCC(=O)C(=O)CC,22.5% [at 95.3 µM] (inactive),–
C=CC(C)(CCC=C(C)C)OC=O (stereo not given),-12.6% (inactive),–
Oc1c(I)cc(Cl)c2cccnc12,–,16.8 µM (active) and 19.3 µM (active)
NC(=S)NC(N)=S,-23.6% (inactive),–
Clc1nnc(Cl)c2ccccc12,14.6% (inactive),–
O=C(O)[C@H](O)[C@@H](O)[C@H](O[C@@H]1O[C@H](CO)[C@H](O)[C@H](O)[C@H]1O)[C@H](O)CO,-23.9% [at 39.1 µM] (inactive),–
O=C(Nc1ccc2c(O)c(N=Nc3ccc(N=Nc4ccc(S(=O)(=O)O)cc4)cc3)c(S(=O)(=O)O)cc2c1)c1ccccc1,-7.18% (inactive),–
O=C(/C=C/c1ccc(O)c(O)c1)O[C@@H](C(=O)O)[C@@H](OC(=O)/C=C/c1ccc(O)c(O)c1)C(=O)O,10.7% (inactive),–
O=C(O)O,14.5% [at 8.08 µM] (inactive),–
CCOC(=O)NNc1ccc(N(CC)CC(C)O)nn1 (stereo not given),7.75% (inactive),–
Oc1ccccc1O,–,43.8 µM (active) and 30.6 µM (active)
CC(CO)Oc1ccccc1 (stereo not given),22.8% [at 95.3 µM] (inactive),–
COC(C)=O,–,inactive
NC(=O)c1cccc([N+](=O)[O-])c1,29.1% (inactive),–
COc1ccc2cc1Oc1ccc(cc1)C[C@H]1c3c(cc4c(c3Oc3cc5c(cc3OC)CCN(C)[C@@H]5C2)OCO4)CCN1C,16.5% (inactive),–
CC(CCc1ccccc1)NCC(O)c1ccc(O)c(C(N)=O)c1 (stereo not given),–,inactive

SMILES,"activity change, negative = cytotoxicity",Potency
CCCNCCC,-8.36% [at 95.3 µM] (inactive),–
CC(C)(C)C1CCC(=O)CC1,-18.4% (inactive),–
CCC(C)(CCC(C)C)C(=O)[O][Sn]([CH3])([CH3])[O]C(=O)C(C)(CC)CCC(C)C (stereo not given),-8.63% (inactive),–
COC(=O)c1ccccc1OC,14.2% (inactive),–
O=C(O)c1cccc(C(F)(F)F)c1,16.1% (inactive),–
CCC(C)n1ncn(-c2ccc(N3CCN(c4ccc(OC[C@H]5CO[C@](Cn6cncn6)(c6ccc(Cl)cc6Cl)O5)cc4)CC3)cc2)c1=O (stereo not given in full),-16% (inactive),–
COCCOc1cc2cc(C(=O)NC3CCN(C(C)C)CC3)n(CC(=O)Nc3ccc(Cl)cn3)c2cn1,13.3% (inactive),–
Cc1c(F)c(N2CCNC(C)C2)cc2c1c(=O)c(C(=O)O)cn2C1CC1 (stereo not given),-22% (inactive),–
CCCCC/C=C\C/C=C\CCCCCCCC(=O)O,–,inactive and 54.5 µM (active)
Cc1c(C)c2c(c(C)c1OC(=O)c1cccnc1)CC[C@@](C)(CCC[C@H](C)CCC[C@H](C)CCCC(C)C)O2,-4.86% (inactive),–
COc1cccc(OC)c1C(=O)O,14.3% (inactive),–
OC/C=C/CO,-17.6% (inactive),–
COc1cc(S(=O)(=O)O)c(C)cc1N=Nc1c(O)ccc2cc(S(=O)(=O)O)ccc12,12.6% (inactive),–
Cc1nc2n(c(=O)c1CCN1CCC(c3noc4cc(F)ccc34)CC1)CCCC2,-20.9% (inactive),–
CC(C)(C)CC(C)(C)c1ccc(Nc2ccc(C(C)(C)CC(C)(C)C)cc2)cc1,-13.1% [at 8.08 µM] (inactive),–
Oc1cc(Cl)cc(Cl)c1Cl,-15.3% [at 95.3 µM] (inactive),–
C/C=C/C=C/COC(=O)C(C)C,15.3% (inactive),–
C[C@@H](O)[C@H](N)C(=O)O,20% (inactive),–
Clc1ccnc(Cl)n1,-16.5% [at 95.3 µM] (inactive),–
CNC(=O)c1ccccc1Sc1ccc2c(/C=C/c3ccccn3)n[nH]c2c1,-15.6% (inactive),–
